94 molecules from PubChem BioAssay AID602449 (Sanford-Burnham Center for Chemical Genomics, 2012) can be followed below.

Where “and” joins values, the source holds several entries; their conditions need not be identical. Equal entries are not always repeated. The campaign covered roughly 360,000 compounds. About 5,000 (1.4%) were called active.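 How the source made its calls: active means inhibition of 50% or more, scaled per plate between neutral and stimulator controls; inactive means the rest.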 The entries come from a sample that favours actives as a whole. More than one record can exist for a structure, and the calls need not agree.

The term inhibition denotes the drop in the measured response relative to a control, in per cent.

This experiment in a line: mitochondrial permeability transition pore inhibitors, primary screen, biochemical, isolated mouse mitochondria, absorbance (AID 602449).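 Further: 0% = DMSO wells given calcium and 100% = 1 mM EGTA wells.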 As to conditions: Ca2+ swelling absorbance, 30 min, at 10 µM, stronger effect = higher value.
Consider `COc1ccc(CNS(=O)(=O)c2cc(-c3cc(C)no3)ccc2C(C)C)cc1`, for which the inhibition was -0.4% (inactive).

On to `COc1ccc(Cc2nnc(SCC(=O)Nc3ccc(C)c(C)c3)o2)cc1OC`, for which the inhibition is 0% (inactive). The figure for `O=C(COC(=O)C1CC2C=CC1C2)Nc1ccccc1` (centres undefined) is -0.1% (inactive); for `O=C(CSc1nc(-c2ccccc2)cs1)Nc1cccc([N+](=O)[O-])c1` it is 93% (active); for `COc1ccc(C(C)NC(=O)C2CCCC2)cc1` (centres undefined) it is 0.1% (inactive). For the molecule `CC(C)(C)NC(=O)NC(=O)COC(=O)Cc1c(F)cccc1Cl`, the inhibition is 2% (inactive). On to `Cc1ccc(C(=O)Nc2nnc(C3=COCCO3)o2)cc1C`, for which the inhibition is -0.8% (inactive). `COc1cc(N2CCCC2)c(OC)cc1/C=C(/C#N)c1cccc(Br)c1`: the inhibition is 1.4% (inactive). With `C=CCN(N=Nc1cccc([N+](=O)[O-])c1)c1cccc([N+](=O)[O-])c1`, the inhibition was 2.6% (inactive). The figure for `O=C(NC1C2CC3CC(C2)CC1C3)c1ccc(N2CCNCC2)c([N+](=O)[O-])c1` (centres undefined) is -2.4% (inactive); for `Clc1ncn(CCOc2ccccc2)c1Cl` it is -3.1% (inactive); for `CCOC(=O)N1CCN(C(=O)c2ccc(CN(c3ccc(C)c(C)c3)S(C)(=O)=O)cc2)CC1` it is 5.2% (inactive). For the molecule `O=S(=O)(Nc1cccc(-c2ccc(N3CCOCC3)nn2)c1)c1ccc(Cl)c(Cl)c1`, the inhibition is -0.6% (inactive). In the case of `O=C(O)c1cc2c(cc1NC(=O)c1c(F)cccc1Cl)OCCCO2`, the inhibition is -1.5% (inactive). The figure for `Cc1sc2ncnc(N3CCC(C(=O)NNC(=O)c4ccc(F)cc4)CC3)c2c1C` is 0.7% (inactive). `S=C(Nc1cccc(Br)c1)N1CCn2cccc2C1c1cccnc1` (centres undefined): the inhibition was 63.5% (active). On to `CC1(C(=O)NS(=O)(=O)c2cccs2)CCN1C(=O)Cc1ccc(-c2ccccc2)cc1` (centres undefined), for which the inhibition is 1.6% (inactive). As for `COc1ccc(S(=O)(=O)N2CCCCC2)cc1C(=O)NC1CCS(=O)(=O)C1` (centres undefined), the inhibition was 0.2% (inactive). As to `CCCCN1C(=O)C(CC(=O)NCc2cccs2)CC(C(=O)N2CCCCCC2)=C1C` (centres undefined), the inhibition is -0.8% (inactive).

`O=C(NCCCN1CCN(c2ccc(F)cc2)CC1)Nc1ccc([N+](=O)[O-])cc1`: the inhibition is 90.9% (active). The figure for `CC[C@@H](C)[C@@H](C(=O)N1CCN(C(=O)OC(C)(C)C)CC1)n1cc(CCC(=O)O)nn1` is -0.6% (inactive); for `CC(C)(CNC(=O)Cc1ccc(Cl)cc1Cl)N1CCOCC1` it is 1.9% (inactive). As for `COc1ccc(-c2n[nH]c3c2CN(C(=O)c2ccc(F)cc2)CC3)cc1`, the inhibition was 1.2% (inactive). As for `S=C(Nc1cccc(Cl)c1)Nc1ccc2c(c1)OCCO2`, the inhibition is 53.6% (active).

With `COc1ccc(NC(=O)C(c2ccncc2)n2c(=O)c(-c3cc4ccccc4[nH]3)nc3ccccc32)cc1` (centres undefined), the inhibition was 4.2% (inactive). Next, `COC(=O)[C@@H](Cc1ccccc1)NC(=O)NCCc1ccccc1`: 0.6% (inactive); `COc1cc(OC)cc(C(=O)NC(=S)N2CCN(c3ccc(C(F)(F)F)cc3[N+](=O)[O-])CC2)c1`: 0.6% (inactive).

In the case of `COc1ccc(Cl)cc1C(=O)NNC(=S)NC1CCCC1`, the inhibition was -0.5% (inactive). With `Cc1cc(NC(=O)Nc2ccc(Cl)cc2)n(-c2ccccc2)n1`, the inhibition is 70.8% (active). Take `N#Cc1c(NC(=O)CCCN2C(=O)c3ccccc3C2=O)oc(-c2ccccc2)c1-c1ccccc1`: the inhibition was -0.2% (inactive).

In the case of `Cc1ccc(C(=O)c2ccc(N3CCN(C)CC3)c([N+](=O)[O-])c2)cc1`, the inhibition is 0.6% (inactive). As for `Cc1cc(C(=O)CSc2nc(N)cc(=O)[nH]2)c(C)n1CCc1ccc(Cl)cc1`, the inhibition was -9% (inactive). For `CSCC[C@H](NC(=O)N1CCn2c1nc1ccccc12)C(=O)NCc1ccc2c(c1)OCO2`, the inhibition was -2.6% (inactive). For `O=[N+]([O-])c1cccc(C=NN=Cc2ccccc2O)c1`, the inhibition is 2.1% (inactive). For the molecule `CN(CC(=O)Nc1ccccc1[N+](=O)[O-])Cc1ccc(Br)cc1`, the inhibition was 1.1% (inactive).

Regarding `Cc1c(C(=O)NCC2CC2)sc(=O)n1Cc1cccc(F)c1`, the inhibition was -2.3% (inactive).

Consider `O=C(NC1CCN(Cc2ccccc2)CC1)c1ccc(Oc2cc(Cl)cc(Cl)c2)o1`, for which the inhibition was 10.6% (inactive). As to `CC(C)c1ccc(NC(=O)NC2CCCCC2)cc1`, the inhibition is 0.2% (inactive). Consider `Cc1ccc(Nc2c(O)nc[nH]c2=O)cc1C`, for which the inhibition is -0.6% (inactive). Turning to `N/C(=N\S(=O)(=O)c1cc(C(F)(F)F)cc(C(F)(F)F)c1)c1cccs1`, the inhibition was 35.4% (inactive). In the case of `Cc1ccccc1N1CC(C(=O)Nc2nnc(SCCC3OCCO3)s2)CC1=O` (centres undefined), the inhibition was -2.6% (inactive). The figure for `Cc1ccc(CN(CC(=O)NCC2CCCO2)S(=O)(=O)c2ccc(C)cc2)cc1` (centres undefined) is 0.1% (inactive); for `CCOc1cc(CNn2c(C)nnc2SCC(=O)NC(C)(C)C)ccc1OCC(=O)NC(C)(C)C` it is -1.3% (inactive); for `CCCCCCc1cc2cc(-c3nnc(-c4ccccc4)o3)c(=O)oc2cc1O` it is 96.2% (active). The figure for `CCn1cc(CN2CCC(C(=O)Nc3cccc(-c4cccc(Cl)c4)c3)CC2)cn1` is -0.3% (inactive); for `CC1CCCC(C)N1C(=O)COC(=O)c1ccccc1C(=O)c1ccccc1` (centres undefined) it is -1.2% (inactive). For the molecule `CNS(=O)(=O)c1ccc(NC(=O)Nc2ccc3c(c2)OCO3)cc1`, the inhibition is 0.6% (inactive).

For `COc1ccc(CCOC(=O)CNC(=O)c2ccc(Cl)cc2Cl)cc1`, the inhibition is 1.4% (inactive). `N#C[C@]1(S(=O)(=O)c2ccccc2)C[C@@H]2ON=C(c3cccc(Br)c3)[C@@H]2C1`: the inhibition was 72.4% (active). On to `O=[N+]([O-])c1cc(Cl)cc(/C=N/NC(=S)Nc2cc(S(=O)(=O)N3CCOCC3)ccc2Cl)c1O`, for which the inhibition is 76.5% (active). In the case of `COc1ccc(NS(=O)(=O)c2ccc(N3CCN(CCO)CC3)c([N+](=O)[O-])c2)cc1`, the inhibition was 2.1% (inactive). Take `COc1ccccc1N(CC(=O)Nc1ccc(C(F)(F)F)cc1)S(C)(=O)=O`: the inhibition is -0.2% (inactive). As to `Cc1cc(C)cc(OCC(=O)O/N=C(\N)Cc2ccc([N+](=O)[O-])cc2)c1`, the inhibition was 3.2% (inactive). For `O=C(Nc1ccc(Cl)cc1)Nc1ccc(Oc2cccnc2)nc1`, the inhibition was 82.5% (active).

For `O=C(/C(=C/c1cccc(Cl)c1)c1nc2ccccc2[nH]1)c1ccccc1`, the inhibition was 84.4% (active). The figure for `Cc1noc(C)c1S(=O)(=O)Nc1ccc(C(=O)N2CCN(c3ccc(F)cc3)CC2)cc1` is -2% (inactive); for `COc1ccc(CC(=O)N[C@@H](CCSC)c2nc3ccccc3[nH]2)cc1` it is -1.3% (inactive); for `Cc1nc2c(OCC(=O)C(C)(C)C)cccn2c1N(C)Cc1cccs1` it is 2.6% (inactive). Next, `CCOC(=O)N1CCN(C(=O)C2CCCN(c3ncnc4c3sc3cccc(F)c34)C2)CC1` (centres undefined): 20.7% (inactive); `Cc1[nH]n(-c2cccc(Cl)c2)c(=O)c1-c1ccc(Cl)cc1`: 102% (active); `Cc1nc(SCC(=O)c2ccccc2)c([N+](=O)[O-])[nH]1`: 3.9% (inactive). Take `CC1=C(C)CC(C(=O)NC(C)CCc2ccccc2)C(C(=O)O)C1` (centres undefined): the inhibition was -1.3% (inactive). `CCCN(CC1COc2ccccc2O1)C(=S)Nc1ccc(C)cc1` (centres undefined): the inhibition is 2.3% (inactive). As for `CCC(C)NC(=O)c1nn(C)c(=O)c2ccccc12` (centres undefined), the inhibition is -0.2% (inactive). As to `N#CC1=C(N)Oc2cc(N)ccc2C1c1ccccc1` (centres undefined), the inhibition is -0.1% (inactive). With `CCC(c1nnc(SCC(=O)NNC(=O)c2ccccc2)n1Cc1ccccc1)N(C)C` (centres undefined), the inhibition is 1.2% (inactive). The figure for `Cc1ccc(S(=O)(=O)Nc2ccc3ncccc3c2)cc1` is 85% (active); for `CN(C)S(=O)(=O)c1cccc(NC(=O)Cc2ccsc2)c1` it is 0.2% (inactive); for `COc1cnc(SCc2ccc(Cl)c(Cl)c2)nc1Cl` it is 0.4% (inactive).

As to `O=C(CCC(=O)N1CCCC1)Nc1ccc([N+](=O)[O-])cc1`, the inhibition is -1.4% (inactive).

With `O=C(Oc1ccccc1Cl)c1ccc(N2CCOCC2)c([N+](=O)[O-])c1`, the inhibition was 9.1% (inactive).

For the molecule `CCOC(=O)CNC(=O)CSc1ncccc1-c1nc2ccccc2[nH]1`, the inhibition was 0% (inactive). The figure for `CC(C)N(Cc1ccccc1)C(=S)Nc1ccc(OC(F)F)cc1` is 5.8% (inactive); for `CCc1cccc(CC)c1NC(=O)COc1ccccc1C(=O)c1cc(C#N)c(=O)n(C2CCCCC2)c1` it is 1% (inactive); for `Cc1nc2nc(SCC(=O)c3ccccc3)[nH]c2cc1Br` it is 9.9% (inactive). Turning to `CS(=O)(=O)c1sc(C(=O)NC(=S)Nc2ccc(OC(F)(F)F)cc2)c2c1C=CCC2`, the inhibition was 53.1% (active).

Turning to `O=C(c1cc(COc2c(F)cccc2F)on1)N1CCSCC1`, the inhibition is 2% (inactive).

For `O=c1c2ccccc2nc2n1C(CSCc1cccc(C(F)(F)F)c1)CS2` (centres undefined), the inhibition was 54% (active). For `c1ccc(CSCCc2ccncc2)cc1`, the inhibition was 4% (inactive). With `COc1cc(C)ccc1OCC(=O)OCC(=O)c1ccc[nH]1`, the inhibition was 0.5% (inactive). For the molecule `O=C(c1cccc(F)c1)N1CCN(c2ccc([N+](=O)[O-])c3cccnc23)CC1`, the inhibition was 0.3% (inactive). The figure for `CCCCN(C)C(=O)C1CCN(Cc2ccccn2)CC1` is -1% (inactive); for `COc1ccc(OCCCC(=O)Nc2nnc(C3CCCO3)s2)cc1` (centres undefined) it is 1.4% (inactive); for `Cc1ccc(C)c(NC(=O)COC(=O)c2nn(C)c(=O)c3ccccc23)c1` it is 1.4% (inactive). Consider `OC(C#CCN1CCOCC1)(c1ccccc1)C1CCCCC1` (centres undefined), for which the inhibition was -2.4% (inactive). Take `Cc1cc(C)c(C)c(S(=O)(=O)Nc2cccnc2)c1C`: the inhibition is 1.4% (inactive). As to `CCOC(=O)N1CCN(C(=O)c2nn(-c3ccc(C)cc3)c(=O)c3c2c2ccccc2n3C)CC1`, the inhibition was 11.3% (inactive). As for `CCn1c(CNC(=O)c2cc(OC)c(OC)c(OC)c2)cc2cc(C)ccc21`, the inhibition is 68.8% (active). On to `CCCC(C(=O)OCCN(CC)CC)(c1ccccc1)c1ccccc1`, for which the inhibition was 85.7% (active). Consider `O=C(CSc1nc2[nH]c(=O)[nH]c(=O)c2s1)Nc1cccc(F)c1`, for which the inhibition was -0.6% (inactive). Turning to `COc1cc(NC(=O)c2cncc(-c3ccc(C#N)cc3)c2)cc(C(=O)Nc2cccc(C(F)(F)F)c2)c1`, the inhibition is 93.8% (active) and 48.4% (inactive). As for `Cc1ccc(-c2noc(CCC(=O)Nc3ccccc3N3CCN(C)CC3)n2)cc1`, the inhibition is 79.9% (active). Turning to `COc1ccc(OCCNS(=O)(=O)Cc2ccccc2)cc1`, the inhibition was 0.9% (inactive). As to `COc1ccc(NS(=O)(=O)c2ccc(NC(=S)NC(=O)CC(C)C)cc2)cc1`, the inhibition was 0.5% (inactive).
